Peg3 prom inh-1 – reduces Peg3 promoter-driven luciferase expression in HeLa | AID 588405 | inhibition, % at 20 µM | hit rate 1.7% among 360,000 | HeLa PEG-Prom luciferase reporter, luminescence, overnight;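 active = inhibition of at least 50% at 20 µM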
CF NFkB inh – inhibitors of cystic fibrosis induced NF-kB. KKLEB NF-kB-GFP reporter, PAF-induced, GFP fluorescence overnight. inhibition, % at 5 µM. hit rate 0.86% among 360,000. AID 588850;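 active = at least 50% inhibition at 5 µM, scaled per plate between neutral and stimulator controls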;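 also: PAF is a Pseudomonas aeruginosa culture filtrate used as stimulus; plate controls were PAF-stimulated DMSO wells for no effect and unstimulated DMSO wells for full effect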
EBV LMP1 NFkB – Epstein-Barr LMP1 NF-kappaB reporter inhibition. LMP1-induced NF-kappaB luciferase reporter cells, luminescence. inhibition, % at 12.5 µM. hit rate 0.69% among 350,000; in the data active = inhibition above about 41%;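 also: 0% = neutral control wells and 100% = reference inhibitor control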
Shn3 3UTR inh – reduces Shn3 3'UTR luciferase signal in osteoblasts; Clone20 osteoblast Shn3 3'UTR firefly luciferase, 24 h; inhibition, % at 12.5 µM; hit rate 0.52% among 360,000; AID 588674;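 active = mean inhibition of at least 75% with every replicate also reaching 75%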;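 also: 0% = median of neutral control wells and 100% = pilot-screen positive control compound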
KKLEB cytotox – reduces viability of KKLEB cystic fibrosis airway cells; KKLEB CF airway cells viability, ATPlite luminescence, overnight; stronger effect = lower value; cells stimulated with P. aeruginosa culture filtrate; activity change (cytotoxicity), % at 5 µM; hit rate 0.36% among 360,000; AID 602141;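 active = corrected activity change at or below -50% at 5 µM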
HIF-2a block – blocks HIF-2a reporter activity. hit rate 0.72% among 360,000. 786-0 RCC cells HIF-2a reporter, luciferase luminescence, overnight. inhibition, % at 18.8 µM. AID 624352;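 active = inhibition of the luminescence signal of 40% or more relative to plate controls, in a single-dose primary screen at 18.75 µM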
Peg3 prom inh-2 – Peg3 promoter inhibition confirmation; shares compounds with Peg3 prom inh-1; HeLa PEG-Prom luciferase reporter, luminescence, overnight; inhibition, % at 20 µM; hit rate 84% among 1,300;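 active = at 20 µM dose, 40% or more inhibition averaged across four replicates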
The depositor's hits bear a star; . = no result shown. Shown are actives, neighbours in structure and some others; about 2.9% of the full set was active somewhere.

SMILES	Peg3 prom inh-1	CF NFkB inh	EBV LMP1 NFkB	Shn3 3UTR inh	KKLEB cytotox	HIF-2a block	Peg3 prom inh-2
CCOC(=O)CSC1=NC(=O)/C(=C\c2ccc(Cl)cc2)S1	88*	9	-11	20	-4	-172	0
CC(C)C(OC(=O)Cn1nnc2ccccc21)C(=O)NC1CCCC1 (stereo unspecified)	3	-2	5	2	2	13	.
CCCCNc1ncnc2c1nnn2Cc1ccccc1Cl	5	0	2	-32	-16	2	.
O=C(CC(=O)c1ccccc1)CC(O)(C=Cc1ccccc1)c1ccccc1 (stereo unspecified)	-67	4	-1	18	-6	-78	.
CCOc1ccccc1OCCC(=O)OCC(=O)c1ccc[nH]1	-1	-4	0	-4	21	9	.
COc1ccccc1NC(=O)c1cc(-c2cc(OC)c(OC)c(OC)c2)nc2ccccc12	54*	29	14	0	-12	-3	74*
CCCSc1ncc(Cl)c(C(=O)Nc2ccc(S(=O)(=O)N3CC(C)OC(C)C3)cc2)n1 (stereo unspecified)	11	17	3	21	-18	13	.
c1ccc(CN=C(NCc2ccccc2)NCc2ccccc2)cc1	90*	2	-5	83*	-7	10	88*
Cc1c(C(=O)Nc2ccc(S(=O)(=O)N(C)C3CCN(C)CC3)cc2)oc2c(Cl)cccc12	99*	-10	0	59	-30	-27	99*
O=C(COc1ccc(F)cc1Cl)NC1CCCCCC1	-307	9	-29	-72	0	-240	.
O=C(Sc1cccc2cccnc12)c1ccccc1Br	59*	34	-23	99*	13	14	47*
CCOC(=O)C[C@@H]1OC[C@H](C)N1S(=O)(=O)c1ccc(C)cc1	.	.	.	.	.	-9	.
COc1ccc(C(=O)Nc2cccc(C(=O)N/N=C/c3ccc(OC)cc3OC)c2)cc1	74*	-10	67*	10	7	58*	77*
CC1=C(C(=O)N2CCCCCC2)CC(CC(=O)NCCc2ccccn2)C(=O)N1CCCN1CCCC1=O (stereo unspecified)	.	.	.	.	.	-10	.
CCOc1ccc(-c2ccc(SC)nn2)cc1	76*	-13	59*	68	-60*	27	45*
NCCc1c(-c2ccccc2)n(-c2ccccc2)c2ccccc12	107*	17	-12	36	-14	7	99*
COC(=O)c1ccc2c(=O)n(CCCCCC(=O)N3CCN(c4ccccc4)CC3)c(=O)[nH]c2c1	47	-8	-1	78	2	3	.
COC(=O)c1ccc(C(=O)N(Cc2ccccc2)c2ccccc2)cc1	19	13	-5	13	3	1	.
COC(=O)CSC1=NS(=O)(=O)c2ccccc21	74*	7	-6	-4	2	-21	80*
NC(=O)c1cc([N+](=O)[O-])ccc1NCc1ccc(F)cc1	-100	2	17	9	-24	-156	.
CN(CC(=O)Nc1ccccc1C(=O)N1CCCC1)S(=O)(=O)c1ccc(Cl)cc1	19	-7	4	-3	12	6	.
CCCC[C@@H]1CNCCN1CCc1cc(C(F)(F)F)cc(C(F)(F)F)c1	7	1	-2	1	-11	-1	.
O=C(NCCCn1ccnc1)c1ccc(Br)s1	-3	9	-2	-11	-7	-11	.
CC(C)Oc1cccc(C(=O)Nc2nnc([C@@H]3C[C@H](O)[C@@H](CO)O3)s2)c1	-2	-10	.	1	-1	1	.
CC(C)COc1ccc(C(=O)Nc2ccc(NC(=O)c3ccco3)cc2)cc1	77*	-10	-3	-6	6	-4	38
SMILES	Peg3 prom inh-1	CF NFkB inh	EBV LMP1 NFkB	Shn3 3UTR inh	KKLEB cytotox	HIF-2a block	Peg3 prom inh-2
Cc1cccc(C(=O)OCC(=O)NCCCc2ccccc2)c1	17	4	-9	-6	7	6	.
CC(C)CC1C(=O)N(Cc2cn(Cc3ccco3)nn2)CCS(=O)(=O)N1Cc1ccc(-c2ccc(F)cc2)cc1 (stereo unspecified)	64*	48	-4	11	-21	-28	62*
COCOc1ccc(-c2oc3c(C/C=C(\C)CCC=C(C)C)ccc(O)c3c(=O)c2OCOC)c(OCOC)c1	6	-17	.	21	10	9	.
CN1CCC(N(C)S(=O)(=O)c2ccc(NC(=O)COc3ccc(Br)cc3Cl)cc2)CC1	71*	10	-5	6	-15	3	71*
O=C(O)CN1C(=O)/C(=C\c2ccccc2OCc2ccc(Cl)cc2Cl)SC1=S	55*	-20	44*	36	11	66*	65*
CNCC[C@@H](Oc1ccc(C(F)(F)F)cc1)c1ccccc1	74*	14	35	3	-21	-12	69*
N#CCCn1c(-c2nonc2NC(=O)c2ccccc2Cl)nc2ccccc21	6	29	15	15	-48	8	.
COC(=O)CC1C(=O)NCCN1C(=O)CSc1nc2cc(Cl)ccc2o1 (stereo unspecified)	13	6	9	2	-5	9	.
C=CCc1cccc(/C=N/NC(=O)C(C)Nc2ccc(C)cc2)c1O (stereo unspecified)	55*	45	17	10	-33	24	41*
CCN1CCN(c2ccc(S(=O)(=O)N3CCCCC3)cc2NC(=O)/C=C/c2ccc(OC)c(OC)c2)CC1	-7	20	7	8	-2	-1	.
NC(=O)c1cc([N+](=O)[O-])ccc1NCc1ccc(N)cc1	81*	29	49*	76	-15	93*	78*
COc1cc(Br)cc(/C=C/c2ccc3cccc(O)c3n2)c1OC	-8	-24	9	1	-5	-7	.
Clc1ccccc1-c1cnc2sc(NCc3ccc4c(c3)OCO4)nn12	66*	9	.	-8	14	-4	33
CCOC(=O)[C@]12CCCC=C1N(Cc1cccc3ccccc13)C(=O)[C@H](CC(=O)NCc1ccc(OC)c(OC)c1)C2	.	.	.	.	.	-22	.
CCCCn1c(N)c(N(CC(C)C)C(=O)c2cccc(S(=O)(=O)N(CC)c3ccccc3)c2)c(=O)[nH]c1=O	11	6	-4	2	2	6	.
COc1cc(OC)cc(C(=O)Nc2ccccc2-c2nnn(CC(=O)Nc3cc(C)on3)n2)c1	71*	17	1	-1	-7	7	19
CCC(C)C(=O)NCCc1ccc(S(N)(=O)=O)cc1 (stereo unspecified)	-6	9	-2	-6	3	19	.
CCn1c2ccccc2c2cc(NC(=O)C(C)OC(=O)c3ccc(NC(=O)CC#N)cc3)ccc21 (stereo unspecified)	67*	45	3	16	-65*	2	55*

Compound activity: PubChem, several laboratories
